Laboratory results taken from the supplement of paper PMC10849652.
Targets with a hit are over-represented here; the source holds about 8,800 in all. About 0.5% of all pairs of compound and target were hits. A number with no mark means an inactive call.

compound: C1=CC2=C(C=CC(=C2)/C=C\3/C(=O)NC(=NCC4=CC=CS4)S3)N=C1; assay: log2 fold change, soluble protein after heating vs DMSO (PISA); higher = thermal stabilisation; K562 lysate, 10 uM; active = over 0.2 and 3.5 SD of the protein, either way, in both replicates (recomputed)
Procedure, shortened: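 Values give the log-two fold change in thermal stability against solvent controls, from duplicates. Crude K562 extract at 1 mg/mL protein, made by dounce homogenisation in PBS pH 7.4 with 1 mM MgCl2, was treated with 10 μM compound for 30 min. After 3 min heating across 48°C-58°C, aliquots were pooled, adjusted to 0.5% NP-40 at 4°C and centrifuged at 21,000xg for 90 min. The supernatant was measured by TMTpro 16plex LC-MS/MS with channel sums equalised.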

UniProt P08047, sequence (P08047 whole entry, looked up): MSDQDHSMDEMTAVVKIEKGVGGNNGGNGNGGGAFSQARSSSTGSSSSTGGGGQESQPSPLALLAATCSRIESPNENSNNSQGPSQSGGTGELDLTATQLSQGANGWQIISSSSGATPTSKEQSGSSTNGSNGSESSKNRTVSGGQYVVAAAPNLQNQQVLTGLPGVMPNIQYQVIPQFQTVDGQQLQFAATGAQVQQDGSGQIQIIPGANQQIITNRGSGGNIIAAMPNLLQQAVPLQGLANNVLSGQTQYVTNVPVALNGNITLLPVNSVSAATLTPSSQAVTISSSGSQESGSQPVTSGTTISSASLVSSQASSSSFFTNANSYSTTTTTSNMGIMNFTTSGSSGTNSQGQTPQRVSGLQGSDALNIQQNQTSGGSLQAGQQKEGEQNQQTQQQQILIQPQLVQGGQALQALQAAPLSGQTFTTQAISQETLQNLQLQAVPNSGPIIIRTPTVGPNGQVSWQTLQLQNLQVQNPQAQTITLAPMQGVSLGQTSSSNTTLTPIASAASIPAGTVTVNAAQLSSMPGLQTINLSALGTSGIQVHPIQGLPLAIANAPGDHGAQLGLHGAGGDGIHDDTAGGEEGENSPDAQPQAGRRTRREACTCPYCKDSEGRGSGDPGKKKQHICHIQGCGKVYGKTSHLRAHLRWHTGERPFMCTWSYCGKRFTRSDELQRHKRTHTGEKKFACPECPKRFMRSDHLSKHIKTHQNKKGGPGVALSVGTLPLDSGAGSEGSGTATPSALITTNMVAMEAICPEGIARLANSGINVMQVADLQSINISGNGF
UniProt Q9Y3B4, sequence (Q9Y3B4 whole entry, looked up): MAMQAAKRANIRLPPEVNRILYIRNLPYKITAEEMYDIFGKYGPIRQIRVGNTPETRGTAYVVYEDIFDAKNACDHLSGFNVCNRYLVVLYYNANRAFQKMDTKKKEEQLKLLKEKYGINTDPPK
UniProt Q96EX1, sequence (Q96EX1 whole entry, looked up): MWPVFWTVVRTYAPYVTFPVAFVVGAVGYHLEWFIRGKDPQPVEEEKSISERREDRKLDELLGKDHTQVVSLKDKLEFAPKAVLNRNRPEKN
UniProt Q9UQE7, sequence (Q9UQE7 whole entry, looked up): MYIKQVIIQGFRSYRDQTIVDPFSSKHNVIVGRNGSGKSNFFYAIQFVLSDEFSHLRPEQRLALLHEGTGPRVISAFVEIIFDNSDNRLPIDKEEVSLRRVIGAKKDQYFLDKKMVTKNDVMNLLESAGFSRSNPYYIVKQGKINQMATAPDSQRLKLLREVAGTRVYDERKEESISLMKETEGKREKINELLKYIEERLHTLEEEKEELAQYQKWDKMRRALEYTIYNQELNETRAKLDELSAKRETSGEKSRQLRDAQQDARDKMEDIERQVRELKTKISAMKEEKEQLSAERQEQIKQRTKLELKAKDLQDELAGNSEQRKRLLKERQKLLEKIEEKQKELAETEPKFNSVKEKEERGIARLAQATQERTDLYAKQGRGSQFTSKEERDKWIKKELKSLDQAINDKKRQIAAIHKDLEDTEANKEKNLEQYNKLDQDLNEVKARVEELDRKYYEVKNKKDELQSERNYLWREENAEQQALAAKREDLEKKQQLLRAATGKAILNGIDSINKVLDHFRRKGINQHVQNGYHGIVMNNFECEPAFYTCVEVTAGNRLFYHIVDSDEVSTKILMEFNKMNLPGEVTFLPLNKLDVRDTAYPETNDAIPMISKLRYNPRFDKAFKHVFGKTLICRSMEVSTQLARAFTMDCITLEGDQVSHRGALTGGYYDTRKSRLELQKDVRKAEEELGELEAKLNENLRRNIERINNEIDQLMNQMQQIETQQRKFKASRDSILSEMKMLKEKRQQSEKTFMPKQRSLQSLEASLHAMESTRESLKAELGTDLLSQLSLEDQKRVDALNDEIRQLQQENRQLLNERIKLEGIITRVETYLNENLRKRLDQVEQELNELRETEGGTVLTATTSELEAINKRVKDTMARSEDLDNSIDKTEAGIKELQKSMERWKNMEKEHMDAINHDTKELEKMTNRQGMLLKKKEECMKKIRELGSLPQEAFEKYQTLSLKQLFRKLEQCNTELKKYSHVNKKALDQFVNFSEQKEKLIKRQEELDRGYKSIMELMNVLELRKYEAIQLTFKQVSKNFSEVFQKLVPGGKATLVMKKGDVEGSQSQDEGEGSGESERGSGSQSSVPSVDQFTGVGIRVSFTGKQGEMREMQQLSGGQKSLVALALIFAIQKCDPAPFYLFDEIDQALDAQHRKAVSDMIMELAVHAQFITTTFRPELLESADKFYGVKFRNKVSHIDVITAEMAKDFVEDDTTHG
UniProt Q13395, sequence (Q13395 whole entry, looked up): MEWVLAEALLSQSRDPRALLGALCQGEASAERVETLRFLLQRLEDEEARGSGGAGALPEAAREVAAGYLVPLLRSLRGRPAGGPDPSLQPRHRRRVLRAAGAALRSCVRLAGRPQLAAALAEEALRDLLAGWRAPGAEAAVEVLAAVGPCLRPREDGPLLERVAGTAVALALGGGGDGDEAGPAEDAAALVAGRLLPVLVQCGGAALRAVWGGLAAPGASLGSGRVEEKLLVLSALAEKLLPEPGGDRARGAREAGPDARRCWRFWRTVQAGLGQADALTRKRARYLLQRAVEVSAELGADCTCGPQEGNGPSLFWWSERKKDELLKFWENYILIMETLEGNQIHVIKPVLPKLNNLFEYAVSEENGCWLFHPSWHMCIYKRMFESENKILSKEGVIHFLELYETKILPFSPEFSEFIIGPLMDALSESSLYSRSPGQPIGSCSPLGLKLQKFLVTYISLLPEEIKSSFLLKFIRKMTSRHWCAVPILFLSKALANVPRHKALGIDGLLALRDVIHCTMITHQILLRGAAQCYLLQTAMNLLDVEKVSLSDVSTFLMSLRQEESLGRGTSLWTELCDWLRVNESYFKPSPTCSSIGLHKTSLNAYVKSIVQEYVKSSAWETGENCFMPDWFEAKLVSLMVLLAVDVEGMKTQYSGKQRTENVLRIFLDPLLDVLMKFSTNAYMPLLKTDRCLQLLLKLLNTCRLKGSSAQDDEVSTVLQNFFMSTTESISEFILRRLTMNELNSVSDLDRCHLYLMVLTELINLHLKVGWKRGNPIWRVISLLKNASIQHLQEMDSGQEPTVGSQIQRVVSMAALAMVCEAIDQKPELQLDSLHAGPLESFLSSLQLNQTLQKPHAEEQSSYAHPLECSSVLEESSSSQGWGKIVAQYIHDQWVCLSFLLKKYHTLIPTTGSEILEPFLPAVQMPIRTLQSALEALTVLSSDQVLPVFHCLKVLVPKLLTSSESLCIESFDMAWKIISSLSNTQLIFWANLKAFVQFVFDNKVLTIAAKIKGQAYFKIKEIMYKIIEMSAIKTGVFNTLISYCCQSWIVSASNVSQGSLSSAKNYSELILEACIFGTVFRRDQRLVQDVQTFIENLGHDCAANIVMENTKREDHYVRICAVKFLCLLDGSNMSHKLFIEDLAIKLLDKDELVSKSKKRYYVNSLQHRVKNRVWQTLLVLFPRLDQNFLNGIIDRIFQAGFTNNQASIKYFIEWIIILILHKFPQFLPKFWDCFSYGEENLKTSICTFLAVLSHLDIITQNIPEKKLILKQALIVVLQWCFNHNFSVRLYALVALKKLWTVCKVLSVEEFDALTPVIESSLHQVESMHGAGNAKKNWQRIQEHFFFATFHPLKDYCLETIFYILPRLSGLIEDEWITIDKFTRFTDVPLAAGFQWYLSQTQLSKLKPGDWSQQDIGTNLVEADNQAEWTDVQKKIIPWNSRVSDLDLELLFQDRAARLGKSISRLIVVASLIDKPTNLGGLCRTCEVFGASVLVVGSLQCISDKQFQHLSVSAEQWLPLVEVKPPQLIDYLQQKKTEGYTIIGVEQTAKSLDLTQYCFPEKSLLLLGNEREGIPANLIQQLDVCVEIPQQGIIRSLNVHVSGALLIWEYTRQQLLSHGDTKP
UniProt Q9UJC5, sequence (Q9UJC5 whole entry, looked up): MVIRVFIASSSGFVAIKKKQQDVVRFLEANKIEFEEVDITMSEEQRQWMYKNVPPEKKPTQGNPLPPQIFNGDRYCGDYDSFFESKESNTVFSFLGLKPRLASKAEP
UniProt Q14542, sequence (Q14542 whole entry, looked up): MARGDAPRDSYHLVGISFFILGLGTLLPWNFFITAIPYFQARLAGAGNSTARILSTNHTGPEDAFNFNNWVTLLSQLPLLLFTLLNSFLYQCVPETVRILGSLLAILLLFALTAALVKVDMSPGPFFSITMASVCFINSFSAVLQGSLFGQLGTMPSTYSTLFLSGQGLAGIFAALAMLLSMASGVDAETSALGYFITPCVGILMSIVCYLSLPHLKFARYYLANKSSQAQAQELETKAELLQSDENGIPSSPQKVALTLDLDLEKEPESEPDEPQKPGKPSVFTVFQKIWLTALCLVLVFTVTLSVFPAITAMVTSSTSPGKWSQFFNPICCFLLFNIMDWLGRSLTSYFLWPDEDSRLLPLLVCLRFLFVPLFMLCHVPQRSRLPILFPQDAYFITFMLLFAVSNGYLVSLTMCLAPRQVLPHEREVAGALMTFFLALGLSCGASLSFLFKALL
UniProt Q16637, sequence (Q16637 whole entry, looked up): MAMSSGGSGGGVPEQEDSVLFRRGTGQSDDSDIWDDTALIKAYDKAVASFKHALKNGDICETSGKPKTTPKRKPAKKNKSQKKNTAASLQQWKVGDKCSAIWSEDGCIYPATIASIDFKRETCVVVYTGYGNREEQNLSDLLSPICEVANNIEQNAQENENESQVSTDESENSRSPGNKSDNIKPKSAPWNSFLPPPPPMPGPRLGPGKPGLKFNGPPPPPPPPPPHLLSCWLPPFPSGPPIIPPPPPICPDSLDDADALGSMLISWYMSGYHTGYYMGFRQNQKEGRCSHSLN
UniProt Q8WVK7, sequence (Q8WVK7 whole entry, looked up): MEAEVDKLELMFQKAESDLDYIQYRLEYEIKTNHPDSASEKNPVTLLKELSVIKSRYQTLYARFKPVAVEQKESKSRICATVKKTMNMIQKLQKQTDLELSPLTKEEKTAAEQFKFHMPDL
UniProt P62316, sequence (P62316 whole entry, looked up): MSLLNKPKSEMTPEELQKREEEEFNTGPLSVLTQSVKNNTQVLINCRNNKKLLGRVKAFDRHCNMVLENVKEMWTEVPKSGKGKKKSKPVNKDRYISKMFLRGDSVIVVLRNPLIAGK

Q: For SLC27A2 (UniProt O14975), which log2 fold change is on record?
A: 0.099

Q: SH3BGRL2 (UniProt Q9UJC5) was tested. Which log2 fold change did it give?
A: 0.045

Q: How did the log2 fold change turn out when STAT2 (UniProt P52630) was run?
A: -0.01

Q: How did the log2 fold change turn out when SLC39A11 (UniProt Q8N1S5) was run?
A: -0.139

Q: How did the log2 fold change turn out when SYF2 (UniProt O95926) was run?
A: -0.025

Q: SMC3 (UniProt Q9UQE7) was tested. Which log2 fold change did it give?
A: 0.018

Q: With SPIRE1 (UniProt Q08AE8) as the target, how does the log2 fold change read?
A: 0.068

Q: SNRNP40 (UniProt Q96DI7) was tested. Which log2 fold change did it give?
A: -0.031

Q: Which log2 fold change does the source give for STMN3 (UniProt Q9NZ72) here?
A: -0.122

Q: How did the log2 fold change turn out when SMN1 (UniProt Q16637) was run?
A: -0.075

Q: Which log2 fold change does the source give for TARBP1 (UniProt Q13395) here?
A: 0.051

Q: SKA2 (UniProt Q8WVK7) was tested. Which log2 fold change did it give?
A: -0.011

Q: With STK4 (UniProt Q13043) as the target, how does the log2 fold change read?
A: -0.061

Q: SMG1 (UniProt Q96Q15) was tested. Which log2 fold change did it give?
A: 0.009

Q: How did the log2 fold change turn out when SKA3 (UniProt Q8IX90) was run?
A: -0.01

Q: For SFN (UniProt P31947), which log2 fold change is on record?
A: -0.053

Q: With SFR1 isoform 2 (UniProt Q86XK3) as the target, how does the log2 fold change read?
A: 0.015

Q: With SOAT1 (UniProt P35610) as the target, how does the log2 fold change read?
A: 0

Q: How did the log2 fold change turn out when SNRPD2 (UniProt P62316) was run?
A: -0.004

Q: Which log2 fold change does the source give for SLC29A2 (UniProt Q14542) here?
A: 0.013

Q: SF3B6 (UniProt Q9Y3B4) was tested. Which log2 fold change did it give?
A: 0.001

Q: For SMIM12 (UniProt Q96EX1), which log2 fold change is on record?
A: -0.042

Q: Which log2 fold change does the source give for SOX5 (UniProt P35711) here?
A: 0.38 (active)

Q: Which log2 fold change does the source give for SP1 (UniProt P08047) here?
A: 0.093
